Reference: PubChem BioAssay AID1159580 (chemical genetic matrix, 2015)
In all, about 5,500 compounds went through this assay and about 2,000 (36%) were called active. Roughly 18% stayed inconclusive and do not appear here. No stated cut-off is given here; in the data, active means normalized growth mostly below about 0.91 (no sharp cut-off); inconclusive means no clear call, values can overlap the other calls; inactive means mostly above about 0.92. The list shows a part of the results.

Assay: chemical genetic growth profiling, strain panel (AID 1159580);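 further: tested at 20 µM; growth read once vehicle control cultures reached saturation at 30 °C; 1 = growth at the plate median or of vehicle wells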
Details: S. cerevisiae deletion strains, growth OD
[1] = locus YAR019C, strain CDC15, stronger effect = lower value
[2] = locus YBL105C, strain PKC1, stronger effect = lower value
[3] = locus YBR135W, strain CKS1, stronger effect = lower value
[4] = locus YBR136W, strain MEC1, stronger effect = lower value
[5] = locus YBR160W, strain CDC28, stronger effect = lower value
[6] = locus YDL017W, strain CDC7, stronger effect = lower value
[7] = locus YDL028C, strain MPS1, stronger effect = lower value
[8] = locus YDL101C, strain DUN1, stronger effect = lower value
[9] = locus YDL108W, strain KIN28, stronger effect = lower value
[10] = locus YDL132W, strain cdc53, stronger effect = lower value
[11] = locus YDL214C, strain PRR2, stronger effect = lower value
[12] = locus YDR052C, strain DBF4, stronger effect = lower value
[13] = locus YDR054C, strain cdc34, stronger effect = lower value
[14] = locus YDR226W, strain ADK1, stronger effect = lower value
[15] = locus YDR477W, strain SNF1, stronger effect = lower value
[16] = locus YER123W, strain YCK3, stronger effect = lower value
[17] = locus YER133W, strain GLC7, stronger effect = lower value
[18] = locus YFL009W, strain cdc4, stronger effect = lower value
[19] = locus YFL029C, strain CAK1, stronger effect = lower value
[20] = locus YFR003C, strain YPI1, stronger effect = lower value
[21] = locus YFR019W, strain FAB1, stronger effect = lower value
[22] = locus YFR028C, strain CDC14, stronger effect = lower value
[23] = locus YGR040W, strain KSS1, stronger effect = lower value
[24] = locus YGR052W, strain FMP48, stronger effect = lower value
[25] = locus YGR092W, strain DBF2, stronger effect = lower value
[26] = locus YHR030C, strain SLT2, stronger effect = lower value
[27] = locus YHR079C, strain IRE1, stronger effect = lower value
[28] = locus YHR082C, strain KSP1, stronger effect = lower value
[29] = locus YHR205W, strain SCH9, stronger effect = lower value
[30] = locus YIL147C, strain SLN1, stronger effect = lower value
[31] = locus YJL095W, strain BCK1, stronger effect = lower value
[32] = locus YJL128C, strain PBS2, stronger effect = lower value
[33] = locus YJL157C, strain FAR1, stronger effect = lower value
[34] = locus YJR016C, strain ILV3, stronger effect = lower value
[35] = locus YJR066W, strain TOR1 (second series), stronger effect = lower value
[36] = locus YJR066W, strain TOR1, stronger effect = lower value
[37] = locus YKL048C, strain ELM1, stronger effect = lower value
[38] = locus YKL067W, strain YNK1, stronger effect = lower value
[39] = locus YKL101W, strain HSL1, stronger effect = lower value
[40] = locus YKL193C, strain SDS22, stronger effect = lower value
[41] = locus YKL203C, strain TOR2, stronger effect = lower value
[42] = locus YLR113W, strain HOG1, stronger effect = lower value
[43] = locus YLR133W, strain CKI1, stronger effect = lower value
[44] = locus YLR403W, strain SFP1, stronger effect = lower value
[45] = locus YML070W, strain DAK1, stronger effect = lower value
[46] = locus YMR001C, strain CDC5, stronger effect = lower value
[47] = locus YMR205C, strain PFK2 (second series), stronger effect = lower value
[48] = locus YMR277W, strain FCP1, stronger effect = lower value
[49] = locus YNL006W, strain LST8, stronger effect = lower value
[50] = locus YNL020C, strain ARK1, stronger effect = lower value
[51] = locus YNL161W, strain CBK1, stronger effect = lower value
[52] = locus YNL183C, strain NPR1, stronger effect = lower value
[53] = locus YNL207W, strain RIO2, stronger effect = lower value
[54] = locus YNL222W, strain SSU72, stronger effect = lower value
[55] = locus YNL307C, strain MCK1 (second series), stronger effect = lower value
[56] = locus YOL078W, strain AVO1, stronger effect = lower value
[57] = locus YOL136C, strain PFK27, stronger effect = lower value
[58] = locus YOR061W, strain CKA2, stronger effect = lower value
[59] = locus YOR119C, strain RIO1, stronger effect = lower value
[60] = locus YOR231W, strain MKK1, stronger effect = lower value
[61] = locus YOR329C, strain SCD5, stronger effect = lower value
[62] = locus YPL031C, strain PHO85, stronger effect = lower value
[63] = locus YPL153C, strain RAD53, stronger effect = lower value
[64] = locus YPL204W, strain HRR25, stronger effect = lower value
[65] = locus YPL209C, strain IPL1, stronger effect = lower value
[66] = locus YPL256C, strain CLN2, stronger effect = lower value
[67] = locus YPR025C, strain CCL1, stronger effect = lower value
[68] = locus YPR106W, strain ISR1, stronger effect = lower value
[69] = locus YPR111W, strain DBF20, stronger effect = lower value
[70] = strain NNK1, stronger effect = lower value
[71] = strain TSCII, stronger effect = lower value

Measured: normalized growth

N#C/C(=N/Nc1ccc(Cl)cc1)C(N)=S
active: [1] 0.44 | [2] 0.434 | [3] 0.529 | [4] 0.513 | [5] 0.515 | [6] 0.616 | [7] 0.647 | [8] 0.345 | [9] 0.617 | [10] 0.43 | [11] 0.176 | [12] 0.825 | [13] 0.325 | [14] 0.57 | [15] 0.155 | [16] 0.197 | [17] 0.194 | [18] 0.468 | [19] 0.467 | [20] 0.644 | [21] 0.182 | [22] 0.577 | [23] 0.179 | [24] 0.204 | [25] 0.15 | [26] 0.208 | [27] 0.145 | [28] 0.206 | [29] 0.226 | [30] 0.627 | [31] 0.186 | [32] 0.628 | [33] 0.172 | [34] 0.574 | [35] 0.234 | [36] 0.244 | [37] 0.327 | [38] 0.167 | [39] 0.212 | [40] 0.42 | [41] 0.217 | [42] 0.275 | [43] 0.205 | [44] 0.175 | [45] 0.183 | [46] 0.475 | [47] 0.236 | [48] 0.352 | [49] 0.452 | [50] 0.182 | [51] 0.427 | [52] 0.185 | [53] 0.515 | [54] 0.428 | [55] 0.177 | [56] 0.483 | [57] 0.199 | [58] 0.23 | [59] 0.225 | [60] 0.171 | [61] 0.515 | [62] 0.207 | [63] 0.193 | [64] 0.203 | [65] 0.601 | [66] 0.231 | [67] 0.611 | [68] 0.475 | [69] 0.583 | [70] 0.471 | [71] 0.495

N#CC(C#N)=NNc1ccc(-n2ccc(C(F)(F)F)n2)cc1
inactive: [4] 0.905 | [5] 0.902 | [6] 0.926 | [7] 0.923 | [9] 0.907 | [14] 0.917 | [20] 0.927 | [22] 0.899 | [29] 0.595 | [30] 0.928 | [32] 0.915 | [49] 0.914 | [61] 0.924 | [68] 0.902 | [69] 0.878
active: [1] 0.871 | [2] 0.899 | [3] 0.893 | [8] 0.88 | [10] 0.76 | [11] 0.348 | [12] 0.876 | [13] 0.607 | [15] 0.368 | [16] 0.208 | [17] 0.422 | [18] 0.876 | [19] 0.853 | [21] 0.199 | [23] 0.48 | [24] 0.31 | [25] 0.176 | [26] 0.131 | [27] 0.175 | [28] 0.271 | [31] 0.204 | [33] 0.329 | [34] 0.895 | [35] 0.225 | [36] 0.201 | [37] 0.321 | [38] 0.403 | [39] 0.349 | [40] 0.875 | [41] 0.283 | [42] 0.207 | [43] 0.383 | [44] 0.448 | [45] 0.229 | [46] 0.883 | [47] 0.433 | [48] 0.865 | [50] 0.349 | [51] 0.884 | [52] 0.292 | [53] 0.875 | [54] 0.861 | [55] 0.379 | [56] 0.739 | [57] 0.202 | [58] 0.568 | [59] 0.419 | [60] 0.156 | [62] 0.273 | [63] 0.157 | [64] 0.183 | [65] 0.897 | [66] 0.178 | [67] 0.89 | [70] 0.866 | [71] 0.861
